Rows were chosen to be rich in hits. Some 0.38% of all compounds tested hit in one or more screens of this group.
Rac1 act GTP bind: alters GTP binding to activated mutant human Rac1. GST-Rac1 activated beads, fluorescent GTP binding, flow cytometry; actives lie on both sides; 100% means binding = to untreated wells. percent activity (GTP binding), % at 10 µM. actives 0.11% (n = 190,000). AID 764;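 active = GTP binding at least 20 percentage points away from the 100% baseline, in either direction, so actives lie on both sides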
HRas wt GTP: human HRas wildtype GTP binding, change in either direction; P01112; GST-Ras wt beads, Bodipy-FL-GTP binding, flow cytometry; actives lie on both sides; GTP binding activity, % at 10 µM; actives 0.14% (n = 190,000);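 active = GTP binding activity at least 20% away from the 100% baseline, either lowered as inhibitor or raised as activator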
Target sequence (P01112 whole entry, looked up): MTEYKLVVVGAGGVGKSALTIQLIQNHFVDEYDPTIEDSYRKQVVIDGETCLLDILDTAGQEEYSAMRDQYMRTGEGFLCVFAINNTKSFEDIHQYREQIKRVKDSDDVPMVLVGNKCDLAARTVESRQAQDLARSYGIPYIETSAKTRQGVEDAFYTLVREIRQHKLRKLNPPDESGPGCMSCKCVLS
Cdc42 wt: changes GTP binding to wildtype human Cdc42 | P60953 | GST-Cdc42 beads, Bodipy-GTP binding, flow cytometry; actives lie on both sides | percent activity (GTP binding), % at 10 µM | actives 0.2% (n = 190,000);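 active = percent activity GTP binding at least 20 points away from the 100% baseline, either down as inhibitor or up as activator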;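 note: median bead fluorescence of bound Bodipy-FL-GTP at 100 nM; below 100% means less GTP binding so inhibitor and above means activator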
Rab2 wt GTP: changes GTP binding to wildtype dog Rab2A, up or down; GST-Rab2 wt beads, Bodipy-GTP binding, flow cytometry; actives 0.19% (n = 190,000); GTP binding activity, % at 10 µM; P61105;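 active = GTP binding activity at least 20 points away from 100%, either lowered or raised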
Rac1 wt GTP bind: human Rac1 wildtype GTP binding, inhibitors and activators; P63000; GST-Rac1 beads, fluorescent GTP binding, flow cytometry; actives lie on both sides; 0 = cold GTP competed, 100 = untreated; GTP binding activity (% of control), % at 10 µM; actives 0.27% (n = 190,000);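 active = GTP binding activity at least 20 points away from the 100% control level, either lower or higher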
Rab7 wt GTP bind: dog Rab7 wildtype GTP binding, inhibitors and activators | GST-Rab7 beads, fluorescent GTP binding, flow cytometry; actives lie on both sides; untreated = 100%, excess cold GTP = 0% | GTP binding activity (percent of control), % at 10 µM | actives 0.055% (n = 190,000);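 active = fluorescent GTP binding to Rab7 beads changed by at least 20 points from the 100% baseline, either direction, mostly lower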;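 note: median green fluorescence of bound Bodipy-FL-GTP per Rab7 bead population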
Each line names hits and unclear results; the compound was inactive in the other large screens; [ ] = another dose, or the depositor's remark.

CN(C)c1ccc2c3c(ccc(N(C)C)c13)COC2	none
O=C(COC(=O)/C=C/c1cccs1)Nc1ccccc1Cl	none
CCOc1ccc(-n2c(C)nc3cc(C(=O)NCc4ccc5c(c4)OCO5)ccc32)cc1	Rac1 act GTP bind 79, Cdc42 wt 77, Rab2 wt GTP 71, Rac1 wt GTP bind 77
O=C(CSc1ccccn1)N1CCc2ccccc21	none
CCOC(=O)COc1ccc(C(=O)CC)cc1OC	none
COc1cc2[nH]c(=S)nc(NC3CCCC3)c2cc1OC	Rac1 act GTP bind 70, HRas wt GTP 60, Cdc42 wt 58, Rab2 wt GTP 60, Rac1 wt GTP bind 51, Rab7 wt GTP bind 74
COc1cc(NC(=O)c2cccs2)c(OC)cc1NC(=O)CCC(=O)Nc1cccc2ncccc12	HRas wt GTP 73.0, Cdc42 wt 74.0, Rab2 wt GTP 71.0, Rac1 wt GTP bind 67.0
Cc1cc([N+](=O)[O-])ccc1N=Nc1c(N)[nH]n(-c2ccccc2)c1=O	Rac1 wt GTP bind 78
COc1cccc(C(=O)Nc2cc3c(cc2C(C)=O)OCCO3)c1	none
CCCCCCCCCCCC(=O)c1c(O)cccc1O	Rac1 act GTP bind 79.0, Cdc42 wt 79.0
COc1ccc(CCNC(=O)c2ccc(CNc3nc(=S)[nH]c4ccccc34)cc2)cc1OC	none
COc1cccc(CN2CCNC(=O)C2CC(=O)NCCOc2cccnc2)c1 (stereo not drawn)	none
COc1cc(C(=O)Nc2cccc3ncccc23)cc(OC)c1OC	none

Screens deposited in PubChem BioAssay by NMMLSC.
